# Data published in PubChem BioAssay (NCATS).
# Inconclusive results are not listed. Where a call stands in place of a potency, no number is given. Unmarked numbers belong to inactive results. Active and inactive are the calls of the source. Unless noted, calls come from the whole dose curve.
# Key:
# [1] = qHTS for Inhibitors of the Functional Ribonucleoprotein Complex (vRNP) of Lassa (LASV) Arenavirus: LASV Primary Screen - GLuc reporter signal (AID 1347082; calls by dose curve; tested in HEK293 reporter line; note: nearly all actives have a fitted effect of over 60% in size; for activity change, negative = inhibition: series mostly up to about 57 µM)
# [2] = qHTS for Inhibitors of the Functional Ribonucleoprotein Complex (vRNP) of Lassa (LASV) Arenavirus: Viability assay - alamar blue signal for LASV Primary Screen (AID 1347083; calls by dose curve; tested in HEK293 reporter line; note: nearly all actives have a fitted effect of over 80% in size; for activity change, negative = reduced viability: series mostly up to about 57 µM)
# [3] = qHTS for Inhibitors of the Functional Ribonucleoprotein Complex (vRNP) of Lymphocytic Choriomeningitis Arenaviruses (LCMV): Viability assay - alamar blue signal for LCMV Primary Screen (AID 1347085; calls by dose curve; tested in HEK293 reporter line; note: nearly all actives have a fitted effect of over 80% in size; for activity change, negative = lower viability: series mostly up to about 57 µM)
# [4] = target: Nucleoprotein (Lymphocytic choriomeningitis virus (strain Armstrong)) (UniProt P09992); experiment: qHTS for Inhibitors of the Functional Ribonucleoprotein Complex (vRNP) of Lymphocytic Choriomeningitis Arenaviruses (LCMV): LCMV Primary Screen - GLuc reporter signal (AID 1347086); note: nearly all actives have a fitted effect of over 70% in size; for activity change, negative = inhibition: series mostly up to about 57 µM
# Chain of Nucleoprotein (Lymphocytic choriomeningitis virus (strain Armstrong)) (P09992 whole entry, looked up): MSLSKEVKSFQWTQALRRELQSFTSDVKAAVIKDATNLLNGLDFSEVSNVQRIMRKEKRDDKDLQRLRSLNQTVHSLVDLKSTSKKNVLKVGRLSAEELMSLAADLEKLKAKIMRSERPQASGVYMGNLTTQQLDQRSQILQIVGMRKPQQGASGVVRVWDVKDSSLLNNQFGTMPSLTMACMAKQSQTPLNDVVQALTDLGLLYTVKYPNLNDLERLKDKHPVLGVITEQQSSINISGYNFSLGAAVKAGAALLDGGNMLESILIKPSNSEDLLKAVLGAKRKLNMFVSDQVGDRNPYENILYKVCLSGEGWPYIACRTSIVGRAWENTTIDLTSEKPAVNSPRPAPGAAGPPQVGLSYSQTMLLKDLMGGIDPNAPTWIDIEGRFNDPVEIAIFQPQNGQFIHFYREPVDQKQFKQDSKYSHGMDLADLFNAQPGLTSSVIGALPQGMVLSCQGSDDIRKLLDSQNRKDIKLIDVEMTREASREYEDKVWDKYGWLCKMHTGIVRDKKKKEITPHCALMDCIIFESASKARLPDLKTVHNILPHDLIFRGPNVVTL
# Potency is the fitted concentration of half-maximal effect.
SMILES,Potency [1],Potency [2],Potency [3],Potency [4],"activity change, negative = inhibition [1]","activity change, negative = reduced viability [2]","activity change, negative = lower viability [3]","activity change, negative = inhibition [4]"
O=C1NC(=O)/C(=C/c2ccc3c(c2)OC(F)(F)O3)S1,inactive,inactive,inactive,inactive,,,,
COc1c2c(c(CCC(=O)O)c3c1C=CC(C)(C)O3)OC(C)(C)C=C2,inactive,inactive,inactive,inactive,,,,
Oc1cc(O)cc(C=Cc2ccc(O)c(O)c2)c1,inactive,inactive,inactive,inactive,,,,
C=C(CO)CC1CC(O)[C@]2(C)OC3CC4OC5C[C@]6(C)O[C@]7(C)CCC8OC9C[C@]%10(C)OC%11C(C)=CC(=O)OC%11CC%10OC9C[C@@H](C)C8OC7CC6O[C@]5(C)C/C=C\C4OC3CC2O1 (stereo not given in full),inactive,inactive,inactive,inactive,,,,
O=C1c2c(O)cc(O)cc2O[C@H](c2ccc(O)c(O)c2)[C@@H]1O,inactive,inactive,inactive,inactive,,,,
CC1=C(C=O)C(C)(C)CCC1,inactive,inactive,inactive,inactive,,,,
COC1CC(C)C(OC)c2cc(O)cc(c2O)NC(=O)C(C)=CC=CC(C)C(OC(N)=O)C(C)=CC(C)C1OC (stereo not given),inactive,inactive,inactive,inactive,,,,
CC1(C)C[C@H](O)[C@]2(CO)[C@H](O)C[C@]3(C)C(=CCC4[C@@]5(C)CC[C@H](O)C(C)(C)C5CC[C@]43C)[C@@H]2C1 (stereo not given in full),inactive,inactive,inactive,inactive,,,,
O=c1c(-c2ccc(O)cc2)coc2cc(O[C@@H]3O[C@H](CO)[C@H](O)[C@H](O)[C@H]3O)ccc12,inactive,inactive,inactive,inactive,,,,
COC(=O)C1=CO[C@@H](C)[C@@H]2CN3CCc4c([nH]c5ccccc45)[C@@H]3C[C@H]12,inactive,inactive,inactive,inactive,,,,
C=C1C2C[C@H](O)C(C)(C)[C@@]2(O)[C@H](O)C[C@]23C[C@@](C)(O)[C@H](CC[C@H]12)[C@H]3OC(C)=O (stereo not given in full),inactive,inactive,inactive,inactive,,,,
CCCCC/C=C/CC(=O)OC,inactive,inactive,inactive,inactive,,,,
CC(=O)OC(C)c1ccccc1 (stereo not given),inactive,inactive,inactive,inactive,,,,
CC1=CC(=O)OC2CC3OC4C[C@@H](C)C5OC6CC7O[C@]8(C)C/C=C\C9OC%10CC%11OC(CC(C)CO)CC(O)[C@]%11(C)OC%10CC9OC8C[C@]7(C)O[C@]6(C)CCC5OC4C[C@]3(C)OC12 (stereo not given in full),inactive,inactive,inactive,inactive,,,,
COC(=O)C1=CO[C@@H](O)[C@@H]2C(CO)=CC[C@@H]12,inactive,inactive,inactive,inactive,,,,
O[C@@H]1CCN2Cc3ccccc3N=C12,inactive,inactive,inactive,inactive,,,,
CC1=CC(=O)C2=C(C)C[C@@H]3OC(=O)[C@@H](C)[C@H]3C=C12,inactive,inactive,inactive,inactive,,,,
CC(C)(O)Cn1c(NC(=O)c2ccc(-c3cn[nH]c3)s2)nc2cc(CN3CCOCC3)ccc21,3.43 µM (active),3.43 µM (active),4.32 µM (active),10.9 µM (active),,,,
CC1=CC[C@H](CC=O)C1(C)C,inactive,inactive,inactive,inactive,,,,
CCCC(=O)OC/C=C(\C)CCC=C(C)C,inactive,inactive,inactive,inactive,,,,

SMILES,Potency [1],Potency [2],Potency [3],Potency [4],"activity change, negative = inhibition [1]","activity change, negative = reduced viability [2]","activity change, negative = lower viability [3]","activity change, negative = inhibition [4]"
C=C1CC[C@H](O)C/C1=C/C=C1\CCC[C@]2(C)[C@@H]([C@H](C)CCC(O)C(C)(C)O)CC[C@@H]12 (stereo not given in full),inactive,inactive,inactive,inactive,,,,
COc1cc(OC)c2ccc(=O)oc2c1,inactive,inactive,inactive,inactive,,,,
C/C=C/c1cc(OC)c2c(c1)[C@H](C)[C@@H](c1ccc(O)c(OC)c1)O2,inactive,inactive,inactive,inactive,,,,
CCCCCC(=O)CC,inactive,inactive,inactive,inactive,,,,
CC1=C2C(=O)C3C(CC=C4CC(O)CCC43C)C2CCC12OC1CC(C)CNC1C2C (stereo not given),inactive,inactive,inactive,inactive,,,,
CC1=C(C(=O)O)N2C(=O)C(NC(=O)CCCC(=O)O)C2SC1 (stereo not given),inactive,inactive,inactive,inactive,,,,
CC(C)C(O)(C(=O)OC[C@@H]1CC[N+]2([O-])CCCC12)C(C)O (stereo not given in full),inactive,inactive,inactive,inactive,,,,
NCCC(=O)O,inactive,inactive,inactive,inactive,,,,
O=C(/C=C/c1ccc(O)cc1)OCc1occc(=O)c1O[C@@H]1OC(CO)[C@@H](O)[C@H](O)[C@@H]1O (stereo not given in full),inactive,inactive,inactive,inactive,,,,
O=C1C=C(O)c2cccc(O)c2C1=O,inactive,inactive,inactive,inactive,,,,
Cc1c(-c2cccc3c(CCCOc4cccc5ccccc45)c(C(=O)O)n(Cc4cccnc4)c23)c(COc2ccc(N3CCN([S+](=O)([O-])N(C)C)CC3)cc2)nn1C,inactive,inactive,inactive,inactive,,,,
COc1ccc2ccc(=O)oc2c1CC(=O)C(C)C,inactive,inactive,inactive,inactive,,,,
CO[C@H]1[C@@H]2C=CO[C@@H](O[C@H]3O[C@@H](CO)[C@H](O)[C@@H](O)[C@@H]3O)[C@@H]2[C@@]2(CO)O[C@@H]12,inactive,inactive,inactive,inactive,,,,
CN1CCc2cc3c(cc2C1)OCO3,inactive,inactive,inactive,inactive,,,,
CCCCCc1ccco1,inactive,inactive,inactive,inactive,,,,
Nc1nc(Cl)nc2c1ncn2[C@@H]1O[C@H](CO)[C@@H](O)[C@H]1F,inactive,2.17 µM (active),0.243 µM (active),inactive,,,,
COc1cc(C)c(C(=O)Oc2cc(C)c(C(=O)O)c(O)c2C)c(OC)c1C,inactive,inactive,inactive,inactive,,,,
C[C@@H]1O[C@@H](O[C@H]2[C@H](O)[C@@H](O)[C@H](Oc3c(-c4ccc(O)cc4)oc4cc(O)cc(O)c4c3=O)O[C@@H]2CO)[C@H](O)[C@H](O)[C@H]1O,inactive,inactive,inactive,inactive,,,,
CN(CC=CC#CC(C)(C)C)Cc1cccc2ccccc12,inactive,inactive,inactive,inactive,,,,
OC[C@H]1O[C@H](OCc2ccccc2)[C@H](O[C@@H]2OC[C@@H](O)[C@H](O)[C@H]2O)[C@@H](O)[C@@H]1O,inactive,inactive,inactive,inactive,,,,

SMILES,Potency [1],Potency [2],Potency [3],Potency [4],"activity change, negative = inhibition [1]","activity change, negative = reduced viability [2]","activity change, negative = lower viability [3]","activity change, negative = inhibition [4]"
COC1=C(C)C(=O)O[C@]12C(=O)C(C)=C1CCCCN3[C@H]([C@@H]4C[C@H](C)C(=O)O4)CC[C@]132,inactive,inactive,inactive,inactive,,,,
C=C(C)C(O)Cc1c(OC)ccc(C(=O)/C=C/c2ccc(O)cc2)c1O (stereo not given),inactive,inactive,inactive,inactive,,,,
CC(=O)c1c(O)cccc1O,inactive,inactive,inactive,inactive,,,,
COc1cc2cc(Oc3ccc4ccc(=O)oc4c3)c(=O)oc2cc1OC1OC(COC(=O)CC(C)(O)CC(=O)O)C(O)C(O)C1O (stereo not given),inactive,inactive,inactive,inactive,,,,
CCN1C[C@]2(C)CCC(OC)[C@@]34C5C[C@@H]6CC[C@@](O)(C5C(=O)O6)[C@@H](C(O)C23)[C@@H]14 (stereo not given in full),inactive,inactive,inactive,inactive,,,,
C#CC(N)CCC(=O)O (stereo not given),inactive,inactive,inactive,inactive,,,,
C/C=C(/C)C(=O)O[C@H]1CC(C)=CC(=O)[C@@]2(C)CC[C@@](O)(C(C)C)[C@H]12,inactive,inactive,inactive,inactive,,,,
C[N+]1([O-])[C@@H]2Cc3cc4c(cc3[C@@H]1Cc1cc3c(cc12)OCO3)OCO4 (stereo not given in full),inactive,inactive,inactive,inactive,,,,
COC(=O)c1ccccc1OC,inactive,inactive,inactive,inactive,,,,
COc1cc(/C=C2/C(=O)Nc3ccccc32)cc(OC)c1O,inactive,inactive,inactive,inactive,,,,
NC(=O)[C@H]1CCCN1C(=O)[C@H](Cc1cnc[nH]1)NC(=O)[C@@H]1CCC(=O)N1,,,,,10.2% [at 5.82 µM],6.52% [at 5.82 µM],-0.247% [at 5.82 µM],-2.24% [at 5.82 µM]
C/C=C1/CN2C3CC1C(CO)(C(=O)OC)C2Cc1c3n(C)c2ccccc12 (stereo not given),inactive,inactive,inactive,inactive,,,,
C[C@@H]1C2C[C@@]34COC(=O)C3=CC=C[C@H]4[C@@]13C[C@H](c1ccoc1)O[C@@H]3O2,inactive,inactive,inactive,inactive,,,,
CCCCCCC(CO)CCCC (stereo not given),inactive,inactive,inactive,inactive,,,,
Cc1cc(CN2CCN(c3c(Br)cnc4nc(-c5ccc(N6CCN(C)CC6)cc5)[nH]c34)CC2)no1,inactive,inactive,inactive,inactive,,,,
CCCCCCCCCCCC(=O)OCC,inactive,inactive,inactive,inactive,,,,
OCC(O)C(O)C(O)CO (stereo not given),inactive,inactive,inactive,inactive,,,,
CC/C=C\CCCCO,inactive,inactive,inactive,inactive,,,,
COC1[C@@H](OC)C[C@H](C)[C@@H](OC)C2=CC(=O)C=C(NC(=O)/C(C)=C/C=C\[C@H](OC)[C@@H](OC(N)=O)/C(C)=C/[C@@H]1C)C2=O (stereo not given in full),,,,,1.65% [at 5.82 µM],7.34% [at 5.82 µM],15.6% [at 5.82 µM],12.1% [at 5.82 µM]
O=C(O)CCCCCCCCCC(=O)O,inactive,inactive,inactive,inactive,,,,
